# In PubChem BioAssay AID1992 (Sanford-Burnham Center for Chemical Genomics, 2009):
# Screen size: about 50,000 compounds; about 350 (0.7%) were called active. Shown is part of a subset that was picked to be rich in actives. Values without a mark were called inactive. Rule as the data show it: active = inhibition above about 60%; inactive = the rest.
# Molecular target: Dual specificity protein phosphatase 3 (Homo sapiens) (UniProt P51452)
# Experiment: human DUSP3 activity blockers – biochemical, colorimetric, HTS, primary screen (AID 1992)
# Conditions: recombinant VHR phosphatase, colorimetric substrate read-out; at 20 µM; hits give high values
# Chain of Dual specificity protein phosphatase 3 (Homo sapiens) (P51452 whole entry, looked up): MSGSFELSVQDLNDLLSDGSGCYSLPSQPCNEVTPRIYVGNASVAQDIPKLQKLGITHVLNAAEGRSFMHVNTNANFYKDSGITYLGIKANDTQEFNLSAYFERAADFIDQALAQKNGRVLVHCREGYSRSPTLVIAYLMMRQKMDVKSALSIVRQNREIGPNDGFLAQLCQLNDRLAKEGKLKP
row,Structure (SMILES),inhibition
1,CCOC(=O)C(=O)C1CCc2c([nH]c3ccc(C)cc23)C1=O (stereo unspecified),-0.5%
2,Cc1c(C#N)sc2nc(-c3ccccc3)nc(/N=C/N(C)C)c12,-22.8%
3,CCCCOc1ccc(/C=C2/C=C(c3ccccc3)OC2=O)cc1,21.2%
4,Cc1ccc(C(=O)NCCNc2ccc([N+](=O)[O-])cc2Cl)cc1,-20.4%
5,Cc1cc(C)c2nc3s/c(=C\c4ccc(-c5ccccc5C(=O)O)o4)c(=O)n3c2c1,69.3% (active)
6,CCOC(=O)C1=C(O)/C(=C\c2cccc([N+](=O)[O-])c2)SC1=Nc1ccc(OC)cc1,-20.7%
7,Cc1ccc(S(=O)(=O)N(Cc2ccccc2)c2ccccc2C(=O)NC2CCCC2)cc1,-20.6%
8,COc1ccccc1/C=N/NC(=O)CCc1c(C)n[nH]c1C,-1.8%
9,c1ccc(-c2nnc(SC3CCCC3)nc2-c2ccccc2)cc1,-9.1%
10,Cc1ccc(C)c(OCc2nnc(NC(=O)c3ccccc3)s2)c1,5.1%
11,Cc1ccc(/C=N/c2nc3ccc(Br)cc3s2)c(O)c1,-5%
12,COc1ccc(N2C(=O)c3cccc4c(NC(CO)(CO)CO)ccc(c34)C2=O)cc1,-0.7%
13,CC(C)(C)c1ccc(/C=N/NC(=O)Cc2cccc3ccccc23)cc1,-3.8%
14,COc1cc(C(=O)Nc2cccc3nsnc23)cc(OC)c1OC,-4.9%
15,O=S(=O)(O)c1nc2ccccc2n1-c1ccccc1,91.8% (active)
16,CCOC(=O)c1c(NC(=O)c2ccc(OC)c(OC)c2)sc(C(=O)Nc2ccc(C)cc2C)c1C,-18.8%
17,CC(=Nc1cc(Cl)ccc1O)c1c(-c2ccccc2)[nH]n(-c2nc3ccccc3s2)c1=O,2.5%
18,CCOC(=O)c1c(NC(=O)c2ccccc2OC)sc(C(=O)Nc2ccccc2F)c1C,-11.7%
19,Cc1[nH]n(-c2ccc(Cl)cc2)c(=O)c1/C=N/NC(=O)c1ccccc1[N+](=O)[O-],-37.1%
20,CCCCCOC(=O)CSc1nnc(-c2ccccc2Cl)o1,-27.4%
21,Cc1ccc2c(N)c(C(=O)c3ccccc3)sc2n1,-19.7%
22,CCCOc1ccc(C(=O)Nc2ccc(N(CC)CC)cc2)cc1,-10.9%
23,Cc1ccc(C2=C/C(=C\c3cccnc3)C(=O)O2)cc1,14.8%
24,CCOC(=O)Cc1csc(NC(=O)COc2cc(C)ccc2C(C)(C)C)n1,5.7%
25,Cc1c(N(C(=O)c2cccc(Cl)c2)C(C)C)c(=O)n(-c2ccccc2)n1C,-7.9%
26,CCOC(=O)C1=C(O)CSC1=Nc1ccc(F)cc1,104% (active)
